Data on 59 molecules can be found in PubChem BioAssay AID372 (MTDP, 2006).

Out of some 100,000 compounds screened, about 770 (0.77%) were called active. Shown is part of a subset that was picked to be rich in actives. Unmarked numbers belong to inactive results. No stated cut-off is given here; in the data, active means inhibition above about 50%; inactive means the rest.

The target in this assay is Gag-Pol polyprotein (Human immunodeficiency virus type 1 group M subtype B (isolate HXB2)) (UniProt P04585). Put plainly: RNase H inhibition, HIV 1 Gag Pol polyprotein, FRET biochemical assay, screening (AID 372). The note with it: HIV-1 RT RNase H, FRET RNA/DNA substrate fluorescence; at 10 µM; hits give high values.
Take `Cc1cc2c(cc1Br)NC(=O)C2=O`: the inhibition is 27%.
Take `O=C1CC(NCc2ccc3c(c2)OCO3)C(=O)N1c1ccc(Cl)cc1` (centres undefined): the inhibition is 8%.
Take `COc1ccc(/C=C/c2ccc3ccccc3n2)cc1`: the inhibition was 17%.
For `Cc1cc2nc(-c3ccc(NC(=O)c4cccnc4)cc3O)oc2cc1C` the value was 12%; for `CCOC(=O)C1=C(C)N=c2s/c(=C\c3cccc(OCc4ccccc4Cl)c3)c(=O)n2C1c1ccc(Cl)cc1` (centres undefined), 11%.
With `O=C(Nc1ncc(S(=O)(=O)c2ccc([N+](=O)[O-])cc2)s1)c1ccccc1Cl`, the inhibition is 54% (active).
`Oc1ccc(-c2nc(-c3ccccc3)c(-c3cccs3)[nH]2)cc1O`: the inhibition is 63% (active).
Consider `O=C(NC(=S)Nc1cc(-c2nc3ccccc3s2)ccc1Cl)c1ccc(Cl)cc1`, for which the inhibition is 33%.
Regarding `COC(=O)C1=C(C)NC(=O)/C1=C\c1ccccc1`, the inhibition was 8%.
Consider `Cc1ccc([N+](=O)[O-])cc1NC(=O)C1CC1`, for which the inhibition was 0%.
As to `O=S1(=O)CCC(NC(=S)N/N=C/c2ccc(Cl)c(Cl)c2)C1` (centres undefined), the inhibition was 13%.
To `Nc1ccc(-c2nc3cc(Cl)cc(Cl)c3o2)cc1` belongs 22%.
`N#CC1=C(N)Oc2c(ccc3ccccc23)C1c1ccccc1Cl` (centres undefined): the inhibition was 29%.
Consider `CCCOC(=O)c1ccc(NC(=O)c2cccc([N+](=O)[O-])c2)cc1`, for which the inhibition is 17%.
As for `CC(C)(C)N(Cc1ccccc1)C(=O)CCCN1C(=O)/C(=C/c2cccs2)SC1=S`, the inhibition was 37%.
Regarding `O=C(Nc1ccc([N+](=O)[O-])cc1)c1ccc(-c2cccc(Cl)c2)o1`, the inhibition is 10%.
As to `O=C1/C(=C/c2cccnc2)SC(=S)N1c1cccc(F)c1`, the inhibition was 3%.
For `O=C(Nc1cccc2ccccc12)c1ccccc1[N+](=O)[O-]` the value was 5%.
For `Cc1ccc(N2C(=O)/C(=C/c3ccc(Cl)cc3)SC2=S)cc1C`, the inhibition was 5%.
To `Nc1ccc(/C=C2/SC(=S)NC2=O)cc1` belongs 4%.
For `O=C1S/C(=C/c2ccccc2F)C(=O)N1CNc1ccc(I)cc1`, the inhibition was 57% (active).
Turning to `CCOc1ccc(-n2nc3ccc(NC(=O)c4ccc(C)c([N+](=O)[O-])c4)cc3n2)cc1`, the inhibition is 17%.
`Cc1oc2c(C)c(O)ccc2c(=O)c1-c1ccccc1Cl`: the inhibition is 12%.
`Cc1c(NC(=S)NC(=O)/C=C/c2ccccc2)cccc1-c1nc2ncccc2o1`: the inhibition is 52% (active).
In the case of `COc1ccc(S(=O)(=O)N(CC(=O)NCCSCc2ccc(Cl)cc2)c2cc(C)cc(C)c2)cc1OC`, the inhibition is 12%.
Turning to `Cc1cccc(N2C(=O)C(Cl)=C(Cl)C2=O)c1C`, the inhibition was 4%.
Consider `O=C(NC(=S)Nc1ccc(O)c(-c2nc3ccccc3s2)c1)c1cccs1`, for which the inhibition is 19%.
Consider `COc1ccc(NC(=O)n2nc(C(F)(F)F)nc2N)cc1`, for which the inhibition was 0%.
To `COc1ccc2oc(=O)c(-c3csc(Nc4ccc(C(C)=O)cc4)n3)cc2c1` belongs 1%; to `Oc1ccc(Br)cc1-c1nc(-c2ccccc2)c(-c2cccs2)[nH]1`, 9%; to `c1ccc(CNc2nc(-c3ccccc3)cc(-c3ccccc3)n2)cc1`, 15%.
Take `O=C(NN1C(=O)/C(=C/c2ccc(O)cc2)SC1=S)c1ccccc1Br`: the inhibition is 5%.
For the molecule `O=C(Nc1ccc(F)cc1)Nc1nnc(CSCc2ccc(Cl)cc2)s1`, the inhibition is 26%.
Regarding `Cc1ccc(-c2oc3ccccc3c(=O)c2O)cc1`, the inhibition was 3%.
As to `O=C(N/N=C/c1ccccc1OC(=O)c1sc2ccccc2c1Cl)c1ccc([N+](=O)[O-])cc1`, the inhibition is 6%.
As to `Cc1sc2nc(SCC(=O)NCCO)[nH]c(=O)c2c1C`, the inhibition is 2%.
In the case of `COc1ccccc1-n1c(C=C2C(=O)N(Cc3ccccc3)c3ccccc32)nc2ccccc2c1=O`, the inhibition is 9%.
Take `Cc1cc2nc3s/c(=C/c4ccc(F)cc4)c(=O)n3c2cc1C`: the inhibition is 1%.
Regarding `CCOC(=O)C(CC)P(=O)(c1ccccc1)c1ccccc1` (centres undefined), the inhibition is 0%.
As for `CC(=O)N(C1=C(Cl)C(=O)c2ccccc2C1=O)c1ccc(Cl)cc1`, the inhibition is 32%.
Consider `COc1ccc(CCNC(=O)c2ccc(C#Cc3ccccc3)cc2)cc1OC`, for which the inhibition was 8%.
As to `N=C1/C(=C/c2ccc(-c3cc(Cl)ccc3Cl)o2)C(=O)N=C2SC(c3ccccc3)=NN12`, the inhibition is 44%.
Consider `COc1nc(S(=O)(=O)c2ccc(C)cc2)c(Cl)s1`, for which the inhibition is 0%.
To `CN(c1ccc(C(=O)Nc2cc(Cl)cc(Cl)c2)cc1)S(=O)(=O)c1ccccc1` belongs 8%; to `COc1ccc(-c2nnc(NC(C)=O)s2)cc1`, 0%; to `COc1ccc(C(N)=O)cc1NC(=O)c1cccs1`, 0%.
To `CCCCCCCNC1CC(=O)N(c2ccc(OCCC)cc2)C1=O` (centres undefined) belongs 6%.
As to `CC(/C=C(\NC(=O)c1ccccc1)C(=O)N/N=C/c1cccc([N+](=O)[O-])c1)=C\c1ccccc1`, the inhibition is 6%.
On to `O=C1NC(=O)N(Cc2ccco2)C(=O)/C1=C\c1cn(Cc2ccc(Cl)cc2)c2ccccc12`, for which the inhibition was 37%.
On to `CCOc1ccc(N2C(=O)NC(=O)/C(=C\c3ccc(I)o3)C2=O)cc1`, for which the inhibition is 5%.
To `CCOc1ccc(C(=O)NCc2ccco2)cc1Cl` belongs 6%; to `Cc1nn(C(=O)C(C)N2C(=O)c3ccccc3C2=O)c(C)c1Br` (centres undefined), 41%; to `CCOc1cc(/C=C2\C(=O)NC(=O)N(c3ccc(Br)cc3)C2=O)ccc1OCC(=O)O`, 8%.
On to `O=C1NC(=S)NC(=O)C1=Cc1cccn1-c1ccc(Cl)cc1`, for which the inhibition was 11%.
In the case of `O=S(=O)(Nc1cccc(F)c1)c1ccc2ccccc2c1`, the inhibition was 27%.
For `COc1ccc(/C=C/C(=O)c2c(-c3ccccc3)c3cc(Cl)ccc3[nH]c2=O)cc1OC` the value was 11%; for `O=C(O)c1ccc(N/N=C/c2c(Cl)ccc(Cl)c2Cl)cc1`, 51% (active); for `O=C(O)c1ccccc1C(=O)Nc1ccc2c(c1)C(=O)c1ccccc1C2=O`, 0%.
Regarding `CC(C)(C)c1cc(C(=O)N/N=C\c2ccncc2)n[nH]1`, the inhibition is 3%.

Broadly, the inhibition is the change of the read-out against control, counted positive when it falls.
